Assay outcomes: PubChem BioAssay, National Center for Advancing Translational Sciences (NCATS)
L3MBTL1 block: L3MBTL1 (human) inhibition; AlphaScreen L3MBTL1–H3K9me1 peptide binding; Potency, µM (series often up to 57.1 µM), for the others: at the highest dose activity, negative = inhibition, most hits filed as inhibitors; 230,000 tested, 0.66% active; AID 485360; further: on the % scale 0 is the no-effect control and ±100 the full control effect; nearly all actives have a fitted effect of over 60% in size
Target sequence (Q9Y468 whole entry, looked up): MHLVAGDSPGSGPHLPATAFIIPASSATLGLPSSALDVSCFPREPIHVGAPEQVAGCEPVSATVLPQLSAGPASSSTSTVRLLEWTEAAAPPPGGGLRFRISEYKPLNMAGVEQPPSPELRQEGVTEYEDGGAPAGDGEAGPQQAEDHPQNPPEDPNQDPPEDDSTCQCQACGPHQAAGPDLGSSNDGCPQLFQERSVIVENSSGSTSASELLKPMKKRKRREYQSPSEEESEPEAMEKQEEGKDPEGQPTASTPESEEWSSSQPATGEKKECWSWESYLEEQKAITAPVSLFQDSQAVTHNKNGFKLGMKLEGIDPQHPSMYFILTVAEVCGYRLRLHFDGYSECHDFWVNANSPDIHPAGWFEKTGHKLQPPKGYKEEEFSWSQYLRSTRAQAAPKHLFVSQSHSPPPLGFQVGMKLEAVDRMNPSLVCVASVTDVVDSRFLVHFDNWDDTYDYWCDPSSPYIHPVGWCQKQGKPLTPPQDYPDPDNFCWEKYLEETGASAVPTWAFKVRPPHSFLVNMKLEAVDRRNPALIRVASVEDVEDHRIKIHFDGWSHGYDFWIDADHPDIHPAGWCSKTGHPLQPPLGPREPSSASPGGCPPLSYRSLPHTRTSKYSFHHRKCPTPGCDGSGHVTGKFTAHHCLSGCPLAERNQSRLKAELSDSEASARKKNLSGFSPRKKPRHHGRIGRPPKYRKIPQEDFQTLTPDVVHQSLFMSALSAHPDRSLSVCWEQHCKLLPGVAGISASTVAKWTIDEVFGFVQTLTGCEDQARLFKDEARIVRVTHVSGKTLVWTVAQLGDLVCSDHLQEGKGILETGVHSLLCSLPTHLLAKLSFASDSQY
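Read-out is AlphaScreen signal from streptavidin donor and nickel chelate acceptor beads (10 ug/mL final each) bridging L3MBTL1 (50 nM) and biotinylated K9-monomethylated H3(1-15) peptide (75 nM), after 30 min compound exposure at room temperature.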
PLK1 PBD block: blocks phosphopeptide binding to human PLK1 polo-box domain; P53350; Plk1 PBD binding of FITC phosphopeptide, fluorescence polarization; Potency, µM, for the others: max response, negative = inhibition, most hits filed as inhibitors; 360,000 tested, 2.8% active; AID 720504; further: series mostly up to about 57 µM; on the % scale 0 is the no-effect control and ±100 the full control effect; nearly all actives have a fitted effect of over 65% in size
HP1b binding inh: inhibitors of HP1-beta chromodomain binding to methylated histone tails. P83916. 390,000 tested, 0.56% active. AlphaScreen HP1-beta / biotin-H3K9me3 peptide binding. Potency, µM (titrated, usually from 114 µM), for the others: at the top dose activity change, negative = inhibition, most hits filed as inhibitors; further: nearly all actives have a fitted effect of over 70% in size
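HP1-beta protein (50 nM final) preincubated 30 min at room temperature with biotinylated H3(1-18)K9me3 peptide (50 nM) in PBS pH 7.4, 0.01% Tween-20, then compound added for 30 min. AlphaScreen streptavidin donor/nickel chelate acceptor beads (10 ug/mL final), 30 min dark, luminescence read.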
JMJD2A Tudor inh: blocks the human JMJD2A Tudor domain; 390,000 tested, 4.4% active; AlphaScreen JMJD2A-Tudor / H3K4me3 peptide binding; Potency, µM (series often up to 114 µM), for inactives: top-dose activity change, negative = inhibition, usual class: inhibitors; further: on the % scale 0 is the no-effect control and ±100 the full control effect; nearly all actives have a fitted effect of over 50% in size
BAZ2B inh: blocks human BAZ2B. Q9UIF8. AlphaScreen BAZ2B-H3K14Ac peptide displacement. Potency, µM (series often up to 114 µM), without a hit: top-dose activity change, negative = inhibition, usual class: inhibitors. 360,000 tested, 4.4% active; further: on the % scale 0 is the no-effect control and ±100 the full control effect; nearly all actives have a fitted effect of over 60% in size
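In this displacement format the biotinylated H3(5-23) peptide acetylated at Lys14 serves as ligand at 50 nM, with BAZ2B at 50 nM in PBS pH 7.4 containing 0.01% Tween-20. Donor and acceptor beads are 10 ug/mL final.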
VDR inh: vitamin D3 receptor (human) inhibition. AID 504847. Potency, µM, without a hit: max response, negative = inhibition, hits mostly inhibitors. 400,000 tested, 0.93% active. P11473. VDR-SRC2-3 peptide fluorescence polarization, 2 h; further: on the % scale 0 is the no-effect control and ±100 the full control effect
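Compounds are added to VDR with labelled SRC2-3 coactivator peptide and held 2 h at room temperature. Inhibition of the VDR–peptide interaction is then read as a change in fluorescence polarization.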
The depositor's hits bear a star; [ ] = another dose, or the depositor's remark. Compounds with a hit are over-represented: about 6.9% of the library has one in this group of screens. The call rests on the fitted dose curve; in most records, active means well fitted curve in the direction sought with a large enough effect; inconclusive means small, poorly fitted or top-dose-only effect, or another doubt; inactive means no such curve, though single readings can be large; an effect the other way counts as inactive or inconclusive. Potency means the concentration at half of the fitted maximal effect.

What do the screens show for `Cc1cc(C(=O)Nc2nc3ccc(Cl)cc3s2)nn1C`?
L3MBTL1 block: 2%; PLK1 PBD block: -17%; HP1b binding inh: 16%; JMJD2A Tudor inh: 25µM*; BAZ2B inh: -2%; VDR inh: 6%

Results for CC(=O)c1sc(Nc2cccc3ccccc23)nc1C ?
PLK1 PBD block: -4%; HP1b binding inh: 4%; JMJD2A Tudor inh: -32%; VDR inh: -8%

Results for S=c1[nH]nc(Cn2cnc3ccccc32)n1-c1ccccc1 ?
L3MBTL1 block: -19%; PLK1 PBD block: inconclusive; HP1b binding inh: -7%; JMJD2A Tudor inh: 4.5µM*; BAZ2B inh: -15%; VDR inh: 1%

Results for O=c1c2c3c(sc2n(CCN2CCCC2)c(=O)n1Cc1ccco1)CCCCC3 ?
L3MBTL1 block: -5%; PLK1 PBD block: -3%; HP1b binding inh: inconclusive; JMJD2A Tudor inh: 79µM*; BAZ2B inh: -35%; VDR inh: -15%

Results for O=C(c1cccc(N2C(=O)C3C4C=CC(C4)C3C2=O)c1)N1CCCCCC1 (centres undefined) ?
PLK1 PBD block: -5%; HP1b binding inh: 19%; JMJD2A Tudor inh: -1%; BAZ2B inh: 2%; VDR inh: -1%

Results for O=C(Nc1ccc(F)cc1)c1ccccc1NS(=O)(=O)N1CCCC1 ?
L3MBTL1 block: 0%; PLK1 PBD block: -14%; HP1b binding inh: 20%[57 µM]; JMJD2A Tudor inh: -6%; BAZ2B inh: 1%; VDR inh: -9%

What do the screens show for `COCCCNC(=O)Cn1c(=O)n(-c2ccc(Cl)cc2)c(=O)c2c3c(sc21)CCCCC3`?
HP1b binding inh: 11%; JMJD2A Tudor inh: 4%; BAZ2B inh: 1%; VDR inh: -14%

Results for Cc1n[nH]c(=S)n1-c1cccc(Cl)c1 ?
L3MBTL1 block: -3%; PLK1 PBD block: -16%; HP1b binding inh: 22%; JMJD2A Tudor inh: 7.9µM*; BAZ2B inh: -4%; VDR inh: -14%

Results for Cc1occc1C(=O)Nc1cccc([N+](=O)[O-])c1 ?
L3MBTL1 block: -1%; PLK1 PBD block: -19%; HP1b binding inh: 14%; JMJD2A Tudor inh: -21%; BAZ2B inh: -28%; VDR inh: 22µM*

Results for CCc1nc2ccccc2c(C(=O)OCC(=O)N(C)Cc2ccccc2)c1C ?
L3MBTL1 block: 8%; PLK1 PBD block: 3%; HP1b binding inh: 69%; JMJD2A Tudor inh: 5%; VDR inh: 27%

How did O=C(NCc1ccccn1)c1ccc(/C=N/O)nc1 do in these assays?
L3MBTL1 block: -4%; PLK1 PBD block: -4%; HP1b binding inh: 23%; JMJD2A Tudor inh: 18µM*; BAZ2B inh: 45µM*; VDR inh: -2%

What do the screens show for `O=c1c(C(c2ccc(O)cc2)c2c(O)nc3n(c2=O)CCCS3)c(O)nc2n1CCCS2`?
L3MBTL1 block: 0%; PLK1 PBD block: 12µM*; HP1b binding inh: 20%; JMJD2A Tudor inh: inconclusive; BAZ2B inh: -39%; VDR inh: 50µM*

How did CCCCOC(=O)n1c(=O)oc2ccccc21 do in these assays?
PLK1 PBD block: -6%; HP1b binding inh: 29%; JMJD2A Tudor inh: 0%; BAZ2B inh: 10%; VDR inh: 10%

How did COc1ccccc1N1CCN(/N=C/c2cccc(OC)c2OC)CC1 do in these assays?
L3MBTL1 block: -2%; PLK1 PBD block: -11%; HP1b binding inh: inconclusive; JMJD2A Tudor inh: inconclusive; BAZ2B inh: 35µM*; VDR inh: -1%

How did c1ccc(-c2n[nH]c(-c3ccccc3)c2-c2nc3ccccc3[nH]2)cc1 do in these assays?
L3MBTL1 block: -3%; PLK1 PBD block: 27µM*; HP1b binding inh: -15%; JMJD2A Tudor inh: inconclusive; BAZ2B inh: -30%; VDR inh: inconclusive

How did Cc1nn(C2CCS(=O)(=O)C2)c(C)c1C=O (centres undefined) do in these assays?
L3MBTL1 block: -4%; PLK1 PBD block: 3.4µM*; HP1b binding inh: -13%; JMJD2A Tudor inh: 13µM*; BAZ2B inh: 9%; VDR inh: inconclusive

How did Cc1nn(-c2ccc(F)cc2)c(-n2cccc2)c1C(=O)NCCCN1CCN(c2cccc(Cl)c2)CC1 do in these assays?
HP1b binding inh: -8%; JMJD2A Tudor inh: inconclusive; BAZ2B inh: inconclusive; VDR inh: 11%

What do the screens show for `O=C(NCCO)C(=O)NCC(c1ccc2c(c1)OCO2)N1CCOCC1` (centres undefined)?
HP1b binding inh: 27%[57 µM]; JMJD2A Tudor inh: -4%; BAZ2B inh: 2%; VDR inh: 11%

Results for CN(c1ccccc1)c1ccc(/C=C(\C#N)c2nnc3n2CCCCC3)cc1[N+](=O)[O-] ?
L3MBTL1 block: inconclusive; PLK1 PBD block: -18%; HP1b binding inh: inconclusive; JMJD2A Tudor inh: 45µM*; BAZ2B inh: 45µM*; VDR inh: inconclusive

Results for COc1cc(C2CC(=O)Oc3cc(C)c(Br)c(C)c32)cc(OC)c1OC (centres undefined) ?
L3MBTL1 block: 0%; PLK1 PBD block: -5%; HP1b binding inh: 25%; JMJD2A Tudor inh: -16%; VDR inh: 5%

Results for Clc1nc(Cl)nc(-c2cn(-c3ccccc3)c3ccccc23)n1 ?
L3MBTL1 block: 2%; PLK1 PBD block: -11%; HP1b binding inh: 18%; JMJD2A Tudor inh: 79µM*; BAZ2B inh: inconclusive; VDR inh: -27%

What do the screens show for `Cc1cccc(C(=O)Nc2nc(-c3nnn(-c4cc(C)ccc4C)c3C)ns2)c1`?
HP1b binding inh: 27%; JMJD2A Tudor inh: 12%; BAZ2B inh: 2%; VDR inh: -3%

Results for CCS(=O)(=O)c1ncc(Cl)c(C(=O)Nc2c(C(=O)c3ccc(C)cc3)oc3ccccc23)n1 ?
HP1b binding inh: 25%; JMJD2A Tudor inh: -9%; BAZ2B inh: -4%; VDR inh: 1%

What do the screens show for `Cc1ccc(CNC(=O)CN2c3cccc4cccc(c34)S2(=O)=O)cc1`?
L3MBTL1 block: -4%; PLK1 PBD block: -3%; HP1b binding inh: 50%; JMJD2A Tudor inh: -22%; BAZ2B inh: 4%; VDR inh: 4%

Results for Cc1cc(N=Nc2ccccc2)c(NCC(O)C(O)C(O)CO)cc1C (centres undefined) ?
PLK1 PBD block: 0%; HP1b binding inh: inconclusive; JMJD2A Tudor inh: 45µM*; BAZ2B inh: 16µM*; VDR inh: -15%

How did CCC(C(=O)OCC(=O)NC(=O)NC(C)(C)C)c1ccccc1 (centres undefined) do in these assays?
L3MBTL1 block: -12%; PLK1 PBD block: 27µM*; HP1b binding inh: inconclusive; JMJD2A Tudor inh: inconclusive; BAZ2B inh: -1%; VDR inh: -21%

How did COc1cccc(N2CCN(C(=O)c3nc(-c4ccc(Cl)cc4)n4c3CCCCC4)CC2)c1 do in these assays?
HP1b binding inh: inconclusive; JMJD2A Tudor inh: 40µM*; BAZ2B inh: 28µM*; VDR inh: 4%

Results for CC(=O)Nc1ccc(OCC(=O)NC(C)c2ccc(F)cc2)cc1 (centres undefined) ?
L3MBTL1 block: -4%; PLK1 PBD block: 4%; HP1b binding inh: 44%; JMJD2A Tudor inh: 9%; VDR inh: -10%

Results for COc1ccc(C(NC(=O)/C=C/c2ccco2)c2ccc(OC)cc2)cc1 ?
L3MBTL1 block: -11%; PLK1 PBD block: inconclusive; HP1b binding inh: inconclusive; JMJD2A Tudor inh: inconclusive; BAZ2B inh: 50µM*; VDR inh: inconclusive

Results for O=C1CCc2cc(S(=O)(=O)Nc3ccc(Cl)cc3)ccc2N1 ?
JMJD2A Tudor inh: -1%
